Each structure is given as a SMILES string. Inconclusive results are not listed. Active and inactive are the calls of the source. Unless noted, the call rests on the fitted dose curve; in most records, active means well fitted curve in the direction sought with a large enough effect; inconclusive means small, poorly fitted or top-dose-only effect, or another doubt; inactive means no such curve, though single readings can be large; an effect the other way counts as inactive or inconclusive.

The nature of experiment [1]: qHTS assay to identify small molecule inhibitors of chordoma cells - UCH-2 (AID 1259356). Further: series mostly up to about 46 µM. On the technique in general: In qHTS, concentration-response curves come from the screen itself.
Experiment [2] in a line: P-glycoprotein substrates identified in KB-8-5-11 adenocarcinoma cell line, qHTS therapeutic library screen (AID 1346987). Further: nearly all actives have a fitted effect of over 65% in size. Further: potency means the concentration at half of the fitted maximal effect. The procedure, abridged:
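KB-8-5-11: colchicine-selected sub-line of KB-3-1 over-expressing P-gp; assay medium lacked colchicine. 72 h drug exposure at 37 degree C, CellTiter-Glo.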

Experiment [3] is described as follows: NS1 protein of Zika virus - qHTS assay to identify small molecule inhibitors in human HEK 293 cells (AID 1347053). Further: series mostly up to about 46 µM; nearly all actives have a fitted effect of over 55% in size. The procedure, abridged:
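HEK 293 cells, seeded 20 h at 37 C, were pretreated with compound 1 h, then infected with ZIKV MR766 (MOI = 0.5) for 24 h. NS1 was read by TR-FRET with two anti-NS1 antibodies, normalized to uninfected and infected wells.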

Experiment [4] can be described thus: qHTS for Inhibitors of the Functional Ribonucleoprotein Complex (vRNP) of Lassa (LASV) Arenavirus: LASV Primary Screen - GLuc reporter signal (AID 1347082; calls by dose curve; tested in HEK293 reporter line; further: series mostly up to about 57 µM; nearly all actives have a fitted effect of over 60% in size).
Experiment [5] in a line: qHTS for Inhibitors of the Functional Ribonucleoprotein Complex (vRNP) of Lassa (LASV) Arenavirus: Viability assay - alamar blue signal for LASV Primary Screen (AID 1347083; calls by dose curve; tested in HEK293 reporter line; further: series mostly up to about 57 µM; nearly all actives have a fitted effect of over 80% in size).
Experiment [6] in a line: qHTS for Inhibitors of the Functional Ribonucleoprotein Complex (vRNP) of Lymphocytic Choriomeningitis Arenaviruses (LCMV): Viability assay - alamar blue signal for LCMV Primary Screen (AID 1347085; calls by dose curve; tested in HEK293 reporter line; further: series mostly up to about 57 µM; nearly all actives have a fitted effect of over 80% in size).
Experiment [7] can be described thus: qHTS assay to identify small molecule inhibitors of chordoma cells - UCH-1 (AID 1259355). Further: nearly all actives have a fitted effect of over 55% in size. The method, boiled down:
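Cells (800/well) were seeded and left overnight at 37 C, 5% CO2, then treated with drugs at 15 concentrations plus a combination mix of auranofin, camptothecin, doxorubicin, rubitecan and topotecan. Viability after 48hr was read by CellTiter-Glo luminescence.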

Regarding `CCCCCCCCCC(=O)O[C@H]1CC[C@H]2[C@@H]3CCC4=CC(=O)CC[C@@H]4[C@H]3CC[C@]12C`, the result in experiment [1] and in experiment [3] was inactive. For the same compound, the Potency in experiment [2] was 6.51 µM (active). The Potency entry in experiment [4], in experiment [5] and in experiment [6] was “inactive” in each case.

For the compound `O=C1c2ccccc2C(=O)C1C(=O)C(c1ccccc1)c1ccccc1`, the result in experiment [7], in experiment [1] and in experiment [3] was inactive. In addition, the Potency entry in experiment [4], in experiment [5] and in experiment [6] was “inactive” each time.

As to `O=[N+]([O-])O[C@H]1CO[C@H]2[C@@H]1OC[C@H]2O[N+](=O)[O-]`, the compound was called inactive in experiment [7] and in experiment [1]. The Potency result in experiment [2], in experiment [4], in experiment [5] and in experiment [6] was “inactive” throughout.

`C[C@]12CC[C@@H]3c4ccc(OC(=O)N(CCCl)CCCl)cc4CC[C@H]3[C@@H]1CC[C@@H]2O`: the outcome in experiment [7] and in experiment [1] was inactive. The Potency result in experiment [4], in experiment [5] and in experiment [6] was “inactive” throughout.

For `CNC(C)(C)Cc1ccccc1`, the compound was classed as inactive in experiment [7] and in experiment [1]. In addition, the Potency entry in experiment [2], in experiment [4], in experiment [5] and in experiment [6] was “inactive” in each case.

In the case of `CC(C)NC(C)C`, the compound was called inactive in experiment [7] and in experiment [1]. For the same compound, the Potency result in experiment [2], in experiment [4], in experiment [5] and in experiment [6] was “inactive” throughout.

Turning to `NNc1ccccc1`, the compound was called inactive in experiment [7], in experiment [1] and in experiment [3]. In addition, the Potency entry in experiment [2], in experiment [4], in experiment [5] and in experiment [6] was “inactive” in each case.

Consider `c1ccc2c(c1)sc1ccccc12`, for which the compound was called inactive in experiment [7], in experiment [1] and in experiment [3]. In addition, the Potency entry in experiment [2], in experiment [4], in experiment [5] and in experiment [6] was “inactive” throughout.

For `NC1=NC(=O)C(c2ccccc2)O1` (centres undefined), the call in experiment [7], in experiment [1] and in experiment [3] was inactive. In addition, the Potency result in experiment [2], in experiment [4], in experiment [5] and in experiment [6] was “inactive” throughout.

As to `O=c1oc2ccccc2c(O)c1Cc1c(O)c2ccccc2oc1=O`, the result in experiment [7], in experiment [1] and in experiment [3] was inactive. In addition, the Potency result in experiment [4], in experiment [5] and in experiment [6] was “inactive” in each case.

In the case of `CCOC(=O)CC(SP(=S)(OC)OC)C(=O)OCC` (centres undefined), the call in experiment [7] and in experiment [1] was inactive. For the same compound, the Potency result in experiment [2], in experiment [4], in experiment [5] and in experiment [6] was “inactive” throughout.

`COP(=S)(OC)Oc1ccc(S(=O)(=O)N(C)C)cc1`: the result in experiment [1] and in experiment [3] was inactive. The Potency entry in experiment [2], in experiment [4], in experiment [5] and in experiment [6] was “inactive” in each case.

For `CN1C(=O)NC(=O)C(C)(C2=CCCCC2)C1=O` (centres undefined), the call in experiment [7], in experiment [1] and in experiment [3] was inactive. In addition, the Potency entry in experiment [2], in experiment [4], in experiment [5] and in experiment [6] was “inactive” in each case.

Consider `Nc1nc(N)nc(NC2CC2)n1`, for which the compound was classed as inactive in experiment [7], in experiment [1] and in experiment [3]. Besides, the Potency entry in experiment [2], in experiment [4], in experiment [5] and in experiment [6] was “inactive” each time.

As for `Nc1ccccc1C(=O)O`, the outcome in experiment [7], in experiment [1] and in experiment [3] was inactive. In addition, the Potency entry in experiment [2], in experiment [4], in experiment [5] and in experiment [6] was “inactive” in each case.

With `CC(C)=CC1C(C(=O)OCN2C(=O)C3=C(CCCC3)C2=O)C1(C)C` (centres undefined), the call in experiment [7], in experiment [1] and in experiment [3] was inactive. The Potency result in experiment [2], in experiment [4], in experiment [5] and in experiment [6] was “inactive” throughout.

Turning to `CCC(C)(C)c1ccc(O)cc1`, the compound was called inactive in experiment [7] and in experiment [1]. The Potency entry in experiment [2], in experiment [4], in experiment [5] and in experiment [6] was “inactive” each time.

Consider `C[C@]12CCC(=O)C=C1CC[C@@H]1[C@@H]2CC[C@]2(C)C(=O)CC[C@@H]12`, for which the compound was classed as inactive in experiment [7], in experiment [1] and in experiment [3]. Moreover, the Potency entry in experiment [4], in experiment [5] and in experiment [6] was “inactive” throughout.

For `CC(C)c1c(CN(C)C(C)Cc2ccccc2)n(C)n(-c2ccccc2)c1=O` (centres undefined), the outcome in experiment [7], in experiment [1] and in experiment [3] was inactive. For the same compound, the Potency entry in experiment [4], in experiment [5] and in experiment [6] was “inactive” each time.

`CCOP(=S)(OCC)Oc1ccc2c(C)c(Cl)c(=O)oc2c1`: the result in experiment [7], in experiment [1] and in experiment [3] was inactive. Besides, the Potency result in experiment [4], in experiment [5] and in experiment [6] was “inactive” each time.

`O=C1CN=C(c2ccccc2)c2cc([N+](=O)[O-])ccc2N1`: the result in experiment [7], in experiment [1] and in experiment [3] was inactive. The Potency result in experiment [2], in experiment [4], in experiment [5] and in experiment [6] was “inactive” in each case.

Take `CC(C)(C)NCC(O)c1cc(Cl)c(N)c(C(F)(F)F)c1` (centres undefined): the outcome in experiment [7] and in experiment [1] was inactive. Also, the Potency result in experiment [2], in experiment [4], in experiment [5] and in experiment [6] was “inactive” each time.

For `COc1c2c(cc3c1OCO3)CCN(C)C2`, the compound was classed as inactive in experiment [1] and in experiment [3]. In addition, the Potency entry in experiment [2], in experiment [4], in experiment [5] and in experiment [6] was “inactive” in each case.

Regarding `C=CCC1(C(C)CC)C(=O)NC(=O)NC1=O` (centres undefined), the outcome in experiment [3] was inactive. The Potency result in experiment [4], in experiment [5] and in experiment [6] was “inactive” throughout.

Turning to `C[C@H]1[C@@H]2Cc3ccc(O)cc3[C@@]1(C)CCN2C`, the Potency entry in experiment [2], in experiment [4], in experiment [5] and in experiment [6] was “inactive” each time. Besides, in experiment [3], the outcome was inactive.

The record behind these values is PubChem BioAssay (NCATS).
